Results filed as inconclusive are left out. Where a call stands in place of a potency, no number is given. Active and inactive are the calls of the source. Calls follow the shape of the dose curve; as a rule, active = well fitted cell-killing curve with a large enough effect; inconclusive = small, poorly fitted or top-dose-only effect, or effect the other way; inactive = no such curve, though single readings can be large or run the other way.
Assay: Quantitative High-Throughput drug screen in 47 multiple myeloma cell lines against the NCATS MIPE library collection: RPMI8226_ATCC cell viability assay (AID 1919871); also: nearly all actives have a fitted effect of over 30% in size
Conditions: RPMI8226 myeloma viability, CellTiter-Glo ATP luminescence, 48 h; series mostly up to 45.8 µM
Description: PI: Beverly A. Mock Ph.D.
Laboratory of Cancer Biology and Genetics,
Center for Cancer Research, National Cancer Institute,
National Institute of Health, Bethesda, Maryland
Drug resistance and disease progression are common in multiple myeloma (MM) patients, underscoring the need for new therapeutic combinations. […] We hypothesized that effective combinations would reduce MYC expression and enhance p16 activity. […] These preclinical data identify potentially useful drug combinations for evaluation in drug-resistant MM and reveal potential mechanisms of combined drug sensitivity.
Described herein is the primary MIPE qHTS used to cherrypick compounds. Validated compounds were then further tested for potential synergistic activiy.
[1] Peat TJ, Gaikwad SM, Dubois W, Gyabaah-Kessie N, Zhang S, Gorjifard S, Phyo Z, Andres M, Hughitt VK, Simpson RM, Miller MA, Girvin AT, Taylor A, Williams D, D'Antonio N, Zhang Y, Rajagopalan A, Flietner E, Wilson K, Zhang X, Shinn P, Klumpp-Thomas C, McKnight C, Itkin Z, Chen L, Kazandijian D, Zhang J, Michalowski AM, Simmons JK, Keats J, Thomas CJ, Mock BA. Drug combinations identified by high-throughput screening promote cell cycle transition and upregulate Smad pathways in myeloma. Cancer Lett. 2023 Aug 1;568:216284. doi: 10.1016/j.canlet.2023.216284. Epub 2023 Jun 24. PMID: 37356470; PMCID: PMC10408729.
SEQUENCE No. (e.g., 1, 2, 3, etc.); […] (e.g., Cells, Incubation, Reagent, etc.); VALUE and DESCRIPTION.
1; Cells; 5 uL; white, solid bottom 1536-well Greiner assay plate.
2; Compounds; 23 nL; Kalypsis pin tool (Wako USA) equipped with a 1536-well pin head to transfer to the assay plates.
3; Incubation; 48 hours; 37C incubation.
4; Reagent;5uL; CellTiter Glo (Promega).
5; Detector; 425V; Luminescence; Viewlux PerkinElmer.
NOTES (numbers refer to Sequence numbers above)
1. The cell-based screening methods employed in this study were like those previously published. Briefly, the corresponding myeloma cell lines were screened in 1,536-well plates with 500 cells, 5-uL per well for inhibition of cell viability (assessed by measuring ATP levels with CellTiterGlo).
2. NCATS MIPE 4.0 library of approved and investigational drugs were added using the Kalypsis pin tool. Wells treated with DMSO only for 100% viability and media only for 0% viability were used as controls.
3. The assay plates were covered and incubated for 48 hours in a 37C, 5% CO2 incubator with controlled humidity.
4. After 48 hours, CellTilter-GloTM luminescent substrate mix (Promega) reagent was added to the assay plate and plates we incubated for 5 min at room temperature.
5. Signal was measured as median relative luminescence units on a ViewLux (PerkinElmer) multiplate reader.
[1] Heske CM, Davis MI, Baumgart JT, Wilson K, Gormally MV, Chen L, Zhang X, Ceribelli M, Duveau DY, Guha R, Ferrer M, Arnaldez FI, Ji J, Tran HL, Zhang Y, Mendoza A, Helman LJ, Thomas CJ. Matrix Screen Identifies Synergistic Combination of PARP Inhibitors and Nicotinamide Phosphoribosyltransferase (NAMPT) Inhibitors in Ewing Sarcoma. Clin Cancer Res. 2017 Dec 1;23(23):7301-7311. doi: 10.1158/1078-0432.CCR-17-1121. Epub 2017 Sep 12. PMID: 28899971; PMCID: PMC6636827.
Potency is read from the fitted curve at half-maximal effect.

Row | SMILES | Potency
1 | O=C(OC1C[C@H]2CC[C@@H](C1)[N+]21CCCC1)C(O)(c1ccccc1)c1ccccc1 (stereo not given in full) | inactive
2 | CCCCCCCCCCCCCCCCCCCCCCO | inactive
3 | CC(=O)O[C@H]1C(=O)[C@@]2(C)C([C@H](OC(=O)c3ccccc3)[C@]3(O)C[C@H](OC(=O)[C@H](O)[C@@H](NC(=O)c4ccccc4)c4ccccc4)C(C)=C1C3(C)C)[C@]1(OC(C)=O)CO[C@@H]1C[C@@H]2O (stereo not given in full) | inactive
4 | Oc1ccc2ccccc2c1SSc1c(O)ccc2ccccc12 | 26.4 µM (active)
5 | CC(C)(S)[C@@H](N)C(=O)O | inactive
6 | CCC1=C(C)CN(C(=O)NCCc2ccc(S(=O)(=O)NC(=O)NC3CCC(C)CC3)cc2)C1=O (stereo not given) | inactive
7 | Nc1ccn([C@@H]2O[C@H](CO)[C@@H](O)C2O)c(=O)n1 (stereo not given in full) | inactive
8 | COc1ccc(C2(C#N)CCC(C(=O)O)CC2)cc1OC1CCCC1 (stereo not given) | inactive
9 | COCCCN1CCC(NC(=O)c2cc(Cl)c(N)c3c2OCC3)CC1 | 18.7 µM (active)
10 | Cc1ccc(C)c(OCCCC(C)(C)C(=O)O)c1 | inactive
11 | CCCCc1ccc2nc(NC(=O)OC)[nH]c2c1 | 0.418 µM (active)
12 | Cc1cccc(-c2[nH]ncc2-c2ccc3ncccc3n2)n1 | inactive
13 | NC(=NCc1ccccc1)NC(=O)c1nc(Cl)c(N)nc1N | inactive
14 | Cc1cc2cc3c(C)cc(=O)oc3c(C)c2o1 | 20.9 µM (active)
15 | COc1cc2c(cc1OC)C1CC(=O)C(CC(C)C)CN1CC2 (stereo not given) | 5.9 µM (active)
16 | CN1C(C(=O)Nc2ccccn2)=C(O)c2sccc2S1(=O)=O | inactive
17 | O=C(O)c1cn(-c2ccc(F)cc2)c2cc(N3CCNCC3)c(F)cc2c1=O | inactive
18 | COCCCOc1ccnc(CS(=O)c2nc3ccccc3[nH]2)c1C (stereo not given) | inactive
19 | CCOC(=O)C(C)Oc1cccc2c(=O)n(CC(=O)Nc3ccc4c(c3)OCCO4)ccc12 (stereo not given) | inactive
20 | CC(C)[C@H](N)C(=O)OCCOCn1cnc2c(=O)[nH]c(N)nc21 | inactive

Row | SMILES | Potency
21 | CCCCN(CCCC)CCC(O)c1cc2c(Cl)cc(Cl)cc2c2cc(C(F)(F)F)ccc12 (stereo not given) | inactive
22 | O=P(O)(O)C(O)(Cn1ccnc1)P(=O)(O)O | inactive
23 | CCOC(=O)C1=C(O)C(=O)N(Cc2ccccc2)C1 | 13.2 µM (active)
24 | Cc1cccc(C#Cc2ccccc2)n1 | 3.72 µM (active)
25 | O=c1ccc2ccc(O)c(O)c2o1 | inactive
26 | CNC[C@H](O)c1ccc(O)c(O)c1 | 42.9 µM (active)
27 | O=C1c2c(O)cc(O)cc2OC(c2ccc(O)c(O)c2)C1O (stereo not given) | inactive
28 | Clc1ccc(C(Cn2ccnc2)OCc2ccc(Sc3ccccc3)cc2)c(Cl)c1 (stereo not given) | 23.5 µM (active)
29 | N[C@@H](Cc1cc(I)c(Oc2cc(I)c(O)c(I)c2)c(I)c1)C(=O)O | inactive
30 | CN(C)C(=O)COC(=O)Cc1ccc(OC(=O)c2ccc(N=C(N)N)cc2)cc1 | inactive
31 | CCC(C)(Oc1ccc(C2(c3ccc(OC(C)(CC)C(=O)O)cc3)CCCCC2)cc1)C(=O)O (stereo not given) | inactive
32 | CN(C)c1ccc2nc3ccc(=[N+](C)C)cc-3sc2c1 | 6.62 µM (active)
33 | Cc1cc(O)c2c(c1)C(=O)c1cc(O)cc(O)c1C2=O | 23.5 µM (active)
34 | Nc1cc(C(Cl)=C(Cl)Cl)c(S(N)(=O)=O)cc1S(N)(=O)=O | inactive
35 | CCCc1cc(=O)[nH]c(=S)[nH]1 | inactive
36 | CN(C)CCCC1(c2ccc(F)cc2)OCc2cc(C#N)ccc21 (stereo not given) | 18.7 µM (active)
37 | Cc1cc2c(s1)Nc1ccccc1N=C2N1CCN(C)CC1 | inactive
38 | CC(C)c1ccc2oc3nc(N)c(C(=O)O)cc3c(=O)c2c1 | inactive
39 | CN1CCC(=C2c3ccccc3CCc3sccc32)CC1 | 16.6 µM (active)
40 | CCOc1cc(CC(=O)N[C@@H](CC(C)C)c2ccccc2N2CCCCC2)ccc1C(=O)O | inactive

Source: PubChem BioAssay (NCATS)
